# For some assays here: Measured potencies and affinities stand elsewhere.
# Legend:
# Parameters in all cases: scale not given: direction of the effect not stated beside the values
# [1] = target: Protein translocase subunit SecA (Escherichia coli (strain K12)) (UniProt P10408); assay: Assay to Identify E. coli SecA ATPase Inhibitors; type: functional; settings: 30 µM
# [2] = target: T1, Ubiquitin-activating enzyme e1, putative (Leishmania donovani (strain BPK282A1)) (UniProt E9BSI1); assay: Leishmania donovani Ubiquitin Activating Enzyme (LdE1); type: functional; settings: 30 µM
# T1 sequence (whole entry): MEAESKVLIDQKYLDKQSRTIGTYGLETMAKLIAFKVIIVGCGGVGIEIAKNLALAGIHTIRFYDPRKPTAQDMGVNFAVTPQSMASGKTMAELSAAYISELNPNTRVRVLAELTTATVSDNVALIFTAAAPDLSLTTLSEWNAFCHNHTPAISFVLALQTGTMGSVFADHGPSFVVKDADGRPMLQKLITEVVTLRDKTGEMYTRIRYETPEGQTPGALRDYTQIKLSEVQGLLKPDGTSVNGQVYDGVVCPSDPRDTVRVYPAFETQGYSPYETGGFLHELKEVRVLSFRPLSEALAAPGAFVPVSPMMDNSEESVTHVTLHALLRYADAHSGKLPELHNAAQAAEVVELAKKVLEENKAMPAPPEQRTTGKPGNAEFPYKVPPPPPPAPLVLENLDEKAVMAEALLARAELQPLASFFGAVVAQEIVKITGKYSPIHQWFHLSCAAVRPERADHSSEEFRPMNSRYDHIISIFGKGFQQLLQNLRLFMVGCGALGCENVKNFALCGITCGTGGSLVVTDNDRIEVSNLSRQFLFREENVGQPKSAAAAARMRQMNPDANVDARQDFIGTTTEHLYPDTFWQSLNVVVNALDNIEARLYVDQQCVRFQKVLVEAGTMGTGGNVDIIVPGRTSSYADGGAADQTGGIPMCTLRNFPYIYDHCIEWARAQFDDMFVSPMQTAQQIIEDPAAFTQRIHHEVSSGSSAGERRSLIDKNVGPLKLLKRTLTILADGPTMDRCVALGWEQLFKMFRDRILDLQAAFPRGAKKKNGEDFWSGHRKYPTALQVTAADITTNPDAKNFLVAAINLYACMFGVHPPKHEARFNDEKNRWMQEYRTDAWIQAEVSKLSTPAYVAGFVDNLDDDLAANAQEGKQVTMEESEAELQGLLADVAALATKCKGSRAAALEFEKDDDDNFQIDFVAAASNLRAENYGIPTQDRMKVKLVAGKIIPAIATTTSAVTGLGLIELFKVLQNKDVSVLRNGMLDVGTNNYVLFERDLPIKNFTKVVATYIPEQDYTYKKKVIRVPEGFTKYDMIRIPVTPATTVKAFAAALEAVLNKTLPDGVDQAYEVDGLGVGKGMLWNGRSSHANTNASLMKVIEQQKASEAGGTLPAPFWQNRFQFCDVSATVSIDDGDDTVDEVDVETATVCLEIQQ
# [3] = target: Sialic acid-binding Ig-like lectin 9 (Homo sapiens) (UniProt Q9Y336); assay: Hs-Siglec9 ALPHAscreen SOP 20170721; settings: 10 µM
# Sialic acid-binding Ig-like lectin 9 (Homo sapiens), sequence (Q9Y336 whole entry): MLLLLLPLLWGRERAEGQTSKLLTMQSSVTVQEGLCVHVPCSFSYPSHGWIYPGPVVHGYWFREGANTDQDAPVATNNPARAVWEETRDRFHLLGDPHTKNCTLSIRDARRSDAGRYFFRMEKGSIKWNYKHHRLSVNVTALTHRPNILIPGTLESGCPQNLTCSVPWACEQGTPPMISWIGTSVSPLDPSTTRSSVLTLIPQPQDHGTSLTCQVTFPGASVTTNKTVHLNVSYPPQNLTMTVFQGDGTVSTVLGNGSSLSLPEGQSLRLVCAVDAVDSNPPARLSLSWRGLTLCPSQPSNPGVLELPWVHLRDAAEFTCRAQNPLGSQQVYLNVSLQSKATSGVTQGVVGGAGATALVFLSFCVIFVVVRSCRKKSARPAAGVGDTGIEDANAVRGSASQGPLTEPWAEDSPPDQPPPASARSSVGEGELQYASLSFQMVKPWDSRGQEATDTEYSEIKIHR
# Trypanosoma cruzi = assay: Trypanosoma cruzi phosphomannomutase and mannose-1-phosphate guanylyltransferase assay; type: functional; settings: 10 µM
# [4] = target: T2, Arginase-2, mitochondrial (Homo sapiens) (UniProt P78540); assay: in vitro enzyme assay to detect the production of urea directly proportional to the activity of Arginase II; type: functional; settings: 33.3 µM; note: in the data most compounds retested in dose-response had high values
# T2 sequence (whole entry): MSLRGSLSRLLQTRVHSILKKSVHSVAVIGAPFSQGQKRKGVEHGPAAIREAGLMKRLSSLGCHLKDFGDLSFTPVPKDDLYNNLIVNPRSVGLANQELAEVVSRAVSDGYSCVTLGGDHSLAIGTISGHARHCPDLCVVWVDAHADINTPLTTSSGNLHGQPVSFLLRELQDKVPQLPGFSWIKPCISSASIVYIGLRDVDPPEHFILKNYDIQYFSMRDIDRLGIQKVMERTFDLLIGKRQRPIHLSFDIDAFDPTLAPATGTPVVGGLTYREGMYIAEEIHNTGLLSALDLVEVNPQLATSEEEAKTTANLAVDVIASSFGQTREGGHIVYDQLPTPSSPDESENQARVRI
# [5] = target: T3, Proteasome subunit beta (Trypanosoma cruzi) (UniProt O96673); assay: Trypanosoma cruzi proteasome chymotrypsin-like activity (TcProtChymo) assay.; note: in the data most compounds retested in dose-response had high values; type: functional; settings: 9.37 µM
# T3 sequence (whole entry): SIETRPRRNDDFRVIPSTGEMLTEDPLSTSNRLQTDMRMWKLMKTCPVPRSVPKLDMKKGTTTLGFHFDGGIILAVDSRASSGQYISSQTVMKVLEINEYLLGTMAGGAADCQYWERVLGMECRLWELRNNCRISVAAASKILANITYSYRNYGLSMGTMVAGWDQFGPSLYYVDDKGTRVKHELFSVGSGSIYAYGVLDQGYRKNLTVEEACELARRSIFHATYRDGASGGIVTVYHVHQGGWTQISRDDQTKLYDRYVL
# Homo sapiens = organism: Homo sapiens; assay: To identify inhibition of the IFN signalling (Jak-Stat) pathway via expression of an eGFP reporter gene under the control of an IFN-stimulated response element (ISRE) containing MxA promoter.; type: functional; settings: 30 µM
# [6] = target: T4, Tyrosyl-tRNA synthetase, putative (Trypanosoma cruzi (strain CL Brener)) (UniProt Q4DSP6); assay: Trypanosoma cruzi tyrosyl tRNA synthetase (TcYRS) _High Tyrosine SOP; type: functional; settings: 30 µM; note: in the data most compounds retested in dose-response had high values
# T4 sequence (whole entry): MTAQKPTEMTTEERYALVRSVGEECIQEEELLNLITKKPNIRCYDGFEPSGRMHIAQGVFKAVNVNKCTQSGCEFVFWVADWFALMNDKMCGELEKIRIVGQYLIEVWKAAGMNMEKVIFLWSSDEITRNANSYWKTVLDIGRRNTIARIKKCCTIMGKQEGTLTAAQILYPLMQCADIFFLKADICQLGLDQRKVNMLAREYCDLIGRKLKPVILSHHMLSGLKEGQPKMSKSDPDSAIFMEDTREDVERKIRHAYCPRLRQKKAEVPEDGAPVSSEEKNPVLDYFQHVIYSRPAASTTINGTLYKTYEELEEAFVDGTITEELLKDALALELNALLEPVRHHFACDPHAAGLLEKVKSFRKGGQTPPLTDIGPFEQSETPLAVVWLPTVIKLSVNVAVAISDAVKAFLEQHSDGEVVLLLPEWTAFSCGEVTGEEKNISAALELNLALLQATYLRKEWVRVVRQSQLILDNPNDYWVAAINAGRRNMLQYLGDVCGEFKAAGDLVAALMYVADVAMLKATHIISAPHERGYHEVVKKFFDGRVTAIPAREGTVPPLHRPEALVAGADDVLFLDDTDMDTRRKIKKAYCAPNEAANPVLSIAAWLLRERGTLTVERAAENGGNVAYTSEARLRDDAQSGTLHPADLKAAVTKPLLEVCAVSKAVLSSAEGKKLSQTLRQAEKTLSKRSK
# [7] = target: T4, Tyrosyl-tRNA synthetase, putative (Trypanosoma cruzi (strain CL Brener)); assay: Trypanosoma cruzi tyrosyl tRNA synthetase (TcYRS) SOP; type: functional; settings: 30 µM
# [8] = target: Chromo domain-containing protein 1 (Saccharomyces cerevisiae (strain ATCC 204508 / S288c) (Baker's yeast)) (UniProt P32657); assay: ScCHD-1 Enzyme Inhibition Assay; type: functional; settings: 30 µM; note: in the data most compounds retested in dose-response had high values
# Chromo domain-containing protein 1 (Saccharomyces cerevisiae (strain ATCC 204508 / S288c) (Baker's yeast)), sequence (P32657 whole entry, the tested form may be a part): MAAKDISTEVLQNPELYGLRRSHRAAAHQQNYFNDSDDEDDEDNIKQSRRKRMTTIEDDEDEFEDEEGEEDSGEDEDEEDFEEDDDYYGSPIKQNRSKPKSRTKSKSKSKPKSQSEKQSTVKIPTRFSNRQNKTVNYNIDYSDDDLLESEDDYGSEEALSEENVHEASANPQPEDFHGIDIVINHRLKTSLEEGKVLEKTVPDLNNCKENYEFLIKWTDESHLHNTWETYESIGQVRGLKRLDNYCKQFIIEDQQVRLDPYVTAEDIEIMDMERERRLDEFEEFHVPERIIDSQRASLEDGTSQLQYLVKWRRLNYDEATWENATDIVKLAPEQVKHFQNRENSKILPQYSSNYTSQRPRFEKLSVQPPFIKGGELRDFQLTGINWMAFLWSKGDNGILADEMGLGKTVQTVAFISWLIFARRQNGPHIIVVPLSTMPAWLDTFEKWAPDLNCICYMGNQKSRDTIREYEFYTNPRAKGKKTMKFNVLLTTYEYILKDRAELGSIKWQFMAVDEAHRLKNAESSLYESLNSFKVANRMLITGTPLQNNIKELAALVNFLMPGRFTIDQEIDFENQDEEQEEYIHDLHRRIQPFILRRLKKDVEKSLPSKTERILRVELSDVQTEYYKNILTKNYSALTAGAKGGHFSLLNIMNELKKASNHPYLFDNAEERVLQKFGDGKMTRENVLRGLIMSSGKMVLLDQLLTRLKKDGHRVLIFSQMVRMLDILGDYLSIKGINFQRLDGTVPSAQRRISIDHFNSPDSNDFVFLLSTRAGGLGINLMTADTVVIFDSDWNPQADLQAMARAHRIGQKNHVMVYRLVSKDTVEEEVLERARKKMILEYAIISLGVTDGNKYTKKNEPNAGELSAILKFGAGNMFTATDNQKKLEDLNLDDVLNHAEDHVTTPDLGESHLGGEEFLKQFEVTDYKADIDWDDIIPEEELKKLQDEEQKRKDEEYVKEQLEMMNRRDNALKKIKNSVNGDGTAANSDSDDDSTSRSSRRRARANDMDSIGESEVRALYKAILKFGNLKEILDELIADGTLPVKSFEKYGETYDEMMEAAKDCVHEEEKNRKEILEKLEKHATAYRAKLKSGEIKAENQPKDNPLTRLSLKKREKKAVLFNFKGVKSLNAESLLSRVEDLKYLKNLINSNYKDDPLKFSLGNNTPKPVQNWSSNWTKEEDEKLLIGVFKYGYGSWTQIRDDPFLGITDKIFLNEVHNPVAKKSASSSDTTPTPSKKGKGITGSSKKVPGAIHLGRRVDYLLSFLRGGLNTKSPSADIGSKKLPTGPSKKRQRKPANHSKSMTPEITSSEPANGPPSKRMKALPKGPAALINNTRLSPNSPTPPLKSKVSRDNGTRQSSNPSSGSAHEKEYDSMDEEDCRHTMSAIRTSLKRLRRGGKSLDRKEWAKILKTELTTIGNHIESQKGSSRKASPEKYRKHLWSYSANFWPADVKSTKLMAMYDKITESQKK
# Protein translocase subunit SecA (Escherichia coli (strain K12)), sequence (P10408 whole entry): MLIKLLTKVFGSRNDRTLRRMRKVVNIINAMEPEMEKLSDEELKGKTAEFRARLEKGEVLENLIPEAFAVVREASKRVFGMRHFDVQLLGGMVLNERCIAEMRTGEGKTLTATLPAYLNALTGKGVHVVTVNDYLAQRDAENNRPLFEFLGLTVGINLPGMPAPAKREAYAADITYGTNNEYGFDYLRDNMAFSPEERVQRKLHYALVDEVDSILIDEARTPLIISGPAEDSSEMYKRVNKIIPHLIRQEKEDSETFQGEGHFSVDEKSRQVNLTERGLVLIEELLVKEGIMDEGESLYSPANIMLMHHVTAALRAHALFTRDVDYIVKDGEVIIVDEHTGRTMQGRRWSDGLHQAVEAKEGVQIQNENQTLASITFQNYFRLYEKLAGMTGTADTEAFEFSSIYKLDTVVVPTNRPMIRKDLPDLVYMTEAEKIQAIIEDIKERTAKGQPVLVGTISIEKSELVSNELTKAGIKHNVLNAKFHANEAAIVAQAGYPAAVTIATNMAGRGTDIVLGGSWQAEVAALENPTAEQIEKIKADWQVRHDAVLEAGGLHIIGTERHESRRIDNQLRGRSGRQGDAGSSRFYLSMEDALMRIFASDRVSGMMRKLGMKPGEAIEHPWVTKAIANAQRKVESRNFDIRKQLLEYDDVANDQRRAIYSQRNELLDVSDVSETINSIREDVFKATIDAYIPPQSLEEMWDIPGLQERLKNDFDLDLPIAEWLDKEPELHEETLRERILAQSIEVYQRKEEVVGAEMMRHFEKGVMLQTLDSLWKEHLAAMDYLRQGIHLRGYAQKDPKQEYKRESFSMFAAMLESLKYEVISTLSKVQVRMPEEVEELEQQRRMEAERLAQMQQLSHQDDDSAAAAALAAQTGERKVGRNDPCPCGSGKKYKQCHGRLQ
SMILES,Percent Effect [1],Percent Effect [2],Percent Effect [3],Percent Effect (Trypanosoma cruzi),Percent Effect [4],Percent Effect [5],Percent Effect (Homo sapiens),Percent Effect [6],Percent Effect [7],Percent Effect [8]
C[C@@H]1CN(C(=O)c2cccs2)C[C@]12CCN(CCN(C)C)C2=O,-6.68%,9.09%,2.17%,-6.57%,0.457%,9.87%,18%,0.966%,-5%,-8.48%
CN(C)CC1CN(Cc2nnc(-c3ccccc3Cl)o2)CCO1 (stereo not given),-1.11%,13.3%,-7.04%,-2.81%,1.77%,15.7%,9.96%,-3.68%,0%,-11.7%
CN(C)C(=O)N1C[C@H]2CCC[C@@]2(COc2ccccn2)C1,-6.8%,6.49%,-3.98%,-4.58%,-6.07%,10.9%,6.85%,-0.526%,5.13%,-2.37%
Cc1ccc(Cl)cc1N1CCC(CNC(=O)CC(F)(F)F)C1 (stereo not given),-3.87%,-2.56%,-7.65%,-2.54%,1.23%,7.25%,38.9%,-0.478%,-3.61%,0.808%
c1ccc(Cn2ccnc2CN2CCCC2c2noc(C3CC3)n2)cc1 (stereo not given),2.82%,5.33%,-7.23%,-5.22%,1.77%,19.1%,15.7%,7.89%,10.3%,-12.1%
CNC(=O)c1ccc(C2CN(C(=O)COC)CCO2)nc1 (stereo not given),0.488%,9.33%,3.63%,-4.14%,3.54%,7.39%,0.241%,2.12%,7.5%,-21.4%
Cc1ncc(-c2ccnc(N3CCN(C)CC3)n2)c(-c2cccnc2)n1,-1.44%,8%,-2.21%,-9.24%,-39.9%,8.57%,8.85%,4.74%,-2.56%,-12.5%
CN(C)C[C@@H]1C[C@@H]2CN(C(=O)c3ccoc3)CC[C@@H]2N1CC1CC1,-7.24%,11.7%,1.31%,-6.19%,0.913%,0.429%,11.2%,-4.83%,-2.5%,-4.24%

# From ChEMBL document CHEMBL3988442, “University of Dundee, Small-Polar-MMV Screening Library” (2021)
